system: human monocyte-derived macrophages (polarized); test: cell shape (eccentricity) Z-score vs DMSO control; higher = more elongated, M2-like morphology; details: 5 µM; 24 h; macrophage state: M2-polarized (IL-4 + IL-13), cytokines present during treatment
Description: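 Primary-screen hits were rescreened on polarized hMDMs with the differentiating cytokines (IL-4 + IL-13 or IFNg + TNFa) kept in the medium during treatment with compound at 5 uM for 24 h. The eccentricity Z-score vs DMSO wells is averaged over experiments.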

Row | Compound | cell shape (Z-score)
1 | O=C1c2ccccc2-c2nc3nonc3nc21 | -2.4
2 | COc1cc(C=O)cc2c1[nH]c1ccccc12 | -3.04
3 | Cc1ccc(O)c(N=Nc2ccccc2)n1 | -1.32
4 | Cc1nc(Nc2n[nH]c3c2CN(C(=O)N[C@H](CN(C)C)c2ccccc2)C3(C)C)c2sccc2n1 | -7.51
5 | COCCCOc1ccnc(C[S+]([O-])c2nc3ccccc3[nH]2)c1C (stereo unspecified) | 1.52
6 | CCCC[C@@H](O)c1cc(OC)cc(=O)o1 | -3.33
7 | O=C(O)CC[C@H]1CC[C@@](c2cc(F)ccc2F)(S(=O)(=O)c2ccc(Cl)cc2)CC1 | 4.15
8 | CN1c2ccccc2C(=O)N2CCc3c([nH]c4ccccc34)[C@@H]21 | -7.76
9 | O=c1nc2ccccc2c2n1CC(CN1CCN(c3ccccc3)CC1)N2 (stereo unspecified) | -1.27
10 | COC(=O)Nc1nc2ccc(SC(C)C)cc2[nH]1 | 0.135
11 | COc1ccc(C[C@H](N)C(=O)N[C@H]2[C@@H](O)[C@H](n3cnc4c(N(C)C)ncnc43)O[C@@H]2CO)cc1 | -12.5

Source: the supplement of paper PMC7858590
